For 40 molecules, AC50 and outcome results are on record in PubChem BioAssay (EPA / NIEHS).

As usually defined, the AC50 is the concentration giving half of the maximal activity seen.

Records with an inconclusive call do not appear. The source made the active and inactive calls. Rule for the calls: active = hit-call score of the fitted dose curve at least 0.9, where 1 is the maximum; inconclusive = response in the unintended direction; inactive = score below 0.9.

This assay in a line: ACEA_ER_AUC_viability: ACEA Biosciences xCELLigence Real-Time Cell Analysis on Estrogen Receptor Agonism for Viability (AID 2283782).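 Note: continuous compound exposure with impedance area under curve over 80 h; hit means loss of impedance signal meaning reduced cell growth or viability.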 On the procedure:
ACEA_ER is a cell-based, single-readout assay that uses T47D, a human breast cell line, with measurements taken at 80 hours after chemical dosing in a 96-well plate, although TO2 (mc0.srcf) used a 384-well plate. Differences in plate size can be ignored given data normalization.ACEA_ER_AUC_viability is one of two assay component(s) measured or calculated from the ACEA_ER assay. It is designed to make measurements of real-time cell-growth kinetics, a form of growth reporter, as detected with electrical impedance signals by Real-Time Cell Electrode Sensor (RT-CES) technology.Data from the assay component ACEA_ER_AUC_viability was analyzed in the positive analysis fitting direction relative to DMSO as the negative control and baseline of activity. Using a type of growth reporter, loss-of-signal activity can be used to understand changes in the viability. Furthermore, this assay endpoint can be referred to as a secondary readout, because this assay has produced multiple assay endpoints where this one serves a viability function. To generalize the intended target to other relatable targets, this assay endpoint is annotated to the cell cycle intended target family, where the subfamily is cytotoxicity.
The xCELLigence system Multi-E-Plate stations were used to measure the time-dependent response to chemicals. Each compound was tested in an eight-point, 1:4 serial dilution series starting at a maximum final concentration of 100 uM. A maximum starting concentration of 0.5% DMSO was present in the 100 uM chemical samples and was diluted along with the test article dilution series. The screen was performed in biological duplicate using two separate, 96-well, E-Plates 96 for each dilution series (n = 2). Positive controls (MG132 and E2) and a negative control (assay media) were tested in quadruplicate on each testing plate. Then, 0.5% and 0.125% DMSO were tested in duplicates in each plate to serve as solvent controls for the 2 highest concentrations of testing compounds: 100 uM and 25 uM. Reference compounds were tested with 8 concentrations with 1:5 serial dilutions. All screening was carried out by ACEA Biosciences, Inc. (San Diego, CA). T-47D cells purchased from ATCC were maintained in RPMI1640 media supplemented with 10% characterized fetal bovine serum (FBS). Before screening, T-47D cells were preconditioned in assay medium: phenol red-free RPMI1640 supplemented with 10% charcoal-stripped FBS. Cells were then detached and seeded in E-Plates 96 in assay medium. After overnight monitoring of growth once every hour, compounds were added to […] cells and remained in the medium until the end of the experiment. Cellular responses were then recorded once every 5 min for the first 5 h, and once every hour for an additional 100 h.
As for `CC/C=C\CCOC(=O)c1ccccc1`, the concentration at half-maximal activity (AC50) was 76.7 µM (active).

Consider `CCCCCCS`, for which the concentration at half-maximal activity (AC50) was 50 µM (active).

For the molecule `O=C(O)C(F)(F)C(F)(F)F`, the molecule was classed as inactive.

For the molecule `O=C(O)C(F)(F)C(F)(F)C(F)(F)C(F)(F)C(F)(F)C(F)(F)C(F)(F)C(F)(F)C(F)(F)C(F)(F)C(F)(F)C(F)(F)F`, the AC50 is 19.3 µM (active).

Consider `CCc1ccc(C(c2ccc(CC)cc2)C(Cl)Cl)cc1`, for which the molecule was called inactive.

As for `CCCCCC=O`, the outcome was inactive.

As for `FC(F)(F)C(F)(F)C(F)(F)C(F)(F)C(F)(F)C(F)(F)C(F)(F)I`, the result was inactive.

Take `O=S(=O)(O)C(F)(F)C(F)(F)C(F)(F)C(F)(F)C(F)(F)C(F)(F)C(F)(F)F`: the molecule was classed as inactive.

For the molecule `Nc1ccc(Oc2cccc(Oc3ccc(N)cc3)c2)cc1`, the AC50 was 64.2 µM (active).

Regarding `Nc1ccc([N+](=O)[O-])cc1O`, the molecule was classed as inactive.

Regarding `CC(C)(C)c1ccc(OC2CCCCC2O)cc1` (stereo not given), the molecule was called inactive.

Regarding `OCC(F)(F)C(F)(F)C(F)(F)C(F)F`, the outcome was inactive.

With `O=C(Cl)C(F)(F)C(F)(F)C(F)(F)C(F)(F)C(F)(F)C(F)(F)C(F)(F)C(F)(F)F`, the AC50 was 127 µM (active).

As for `N=C(N)C(F)(F)C(F)(F)C(F)(F)C(F)(F)C(F)(F)C(F)(F)C(F)(F)F`, the AC50 is 75 µM (active).

On to `O=C(O)C(F)(OC(F)(F)C(F)(OC(F)(F)C(F)(OC(F)(F)C(F)(F)C(F)(F)F)C(F)(F)F)C(F)(F)F)C(F)(F)F` (stereo not given), for which the call was inactive.

In the case of `FC(F)(F)C(F)(F)C(F)(F)C(F)(F)C(F)(F)CCI`, the molecule was called inactive.

With `O=C(OCCOCCOCCOC(=O)c1ccccc1)c1ccccc1`, the call was inactive.

`OCC(F)(F)C(F)(F)C(F)(F)C(F)(F)C(F)(F)C(F)F`: the molecule was called inactive.

As for `O=C(O)C(F)(F)C(F)(F)C(F)F`, the outcome was inactive.

Consider `CC(=O)Nc1ccc(N=Nc2cc(C)ccc2O)cc1`, for which the result was inactive.

Take `FC(F)(I)C(F)(F)C(F)(F)C(F)(F)I`: the AC50 was 129 µM (active).

On to `OC[C@@H](O)[C@@H](O)[C@H](O)[C@@H](O)CO`, for which the molecule was called inactive.

For the molecule `C=C(C)C(=O)OCC(F)(F)C(F)(F)C(F)(F)F`, the result was inactive.

As to `C(=C(c1ccccc1)c1ccccc1)c1ccccc1`, the AC50 was 87.1 µM (active).

On to `COC(OC(C)=O)c1ccccc1` (stereo not given), for which the outcome was inactive.

For the molecule `FC1CC(F)(F)C(F)(F)C1(F)F` (stereo not given), the outcome was inactive.

With `O=C(O)C(F)(F)C(F)(F)C(F)(F)C(F)(F)C(F)(F)C(F)(F)C(F)(F)C(F)(F)C(F)(F)C(F)(F)C(F)(F)C(F)(F)C(F)(F)F`, the half-maximal activity concentration (AC50) is 2.91 µM (active).

As to `c1ccc(-c2ccccc2-c2ccccc2)cc1`, the half-maximal activity concentration (AC50) is 78.7 µM (active).

Turning to `CCN(CC)c1ccc2c(C)cc(=O)oc2c1`, the AC50 was 17.1 µM (active).

For `CC(C)=CCCC(C)CCOC(=O)C(C)C` (stereo not given), the AC50 was 50 µM (active).

With `O=S(=O)(OCC(F)F)C(F)(F)F`, the outcome was inactive.

Consider `CC/C=C\CCOC(C)=O`, for which the molecule was classed as inactive.

Regarding `Cc1cccc(N(C)C)c1`, the half-maximal activity concentration (AC50) was 25.6 µM (active).

For the molecule `FC(F)(F)C(F)(F)CNCC(F)(F)C(F)(F)F`, the outcome was inactive.

In the case of `C=C(C)C(=O)OCC(F)(F)C(F)(F)C(F)(F)C(F)(F)C(F)(F)C(F)(F)C(F)(F)F`, the call was inactive.

On to `COC(=O)CCC(F)(F)C(F)(F)C(F)(F)C(F)(F)F`, for which the call was inactive.

Consider `CC(Cc1ccc(O)c(O)c1)C(C)Cc1ccc(O)c(O)c1` (stereo not given), for which the AC50 is 27.6 µM (active).

With `FC(F)(F)C(F)(F)C(F)(F)C(F)(F)C(F)(F)C(F)(F)C(F)(F)Br`, the molecule was called inactive.

As to `FC(F)(F)C(F)(F)C(F)(F)CI`, the result was inactive.

On to `Oc1ccc(Nc2ccccc2)cc1`, for which the AC50 was 25.4 µM (active).
